# Rows were chosen to be rich in hits. Some 4.2% of all compounds tested hit in one or more screens of this group.
# GDH-TPI inh: GDH-TPI coupling enzyme inhibitors, primary screen, artefact control for M. tuberculosis FBA inhibitor project, biochemical, absorbance, full deck. GDH-TPI coupled enzyme counterscreen, NADH absorbance. inhibition, % at 4.8 µM. actives 1.2% (n = 360,000). AID 588335, 2011
# CCHF vOTU inh-1: CCHFV vOTU protease inhibitors, primary screen, biochemical, Pep-AMC substrate, fluorescence. actives 0.55% (n = 370,000). inhibition, % at 11.5 µM
# RecA intein inh: Mtb RecA intein splicing inhibitors, primary screen, biochemical, fluorescence, HTS; Protein RecA (Mycobacterium tuberculosis (strain ATCC 25618 / H37Rv)), P9WHJ3; cell-free RecA intein splicing; inhibition, % (no concentration beside the values); actives 0.75% (n = 290,000); AID 2221, 2009; in the data active means inhibition above about 30%; inconclusive means no clear call, values can overlap the other calls
# Target sequence (P9WHJ3 whole entry, looked up): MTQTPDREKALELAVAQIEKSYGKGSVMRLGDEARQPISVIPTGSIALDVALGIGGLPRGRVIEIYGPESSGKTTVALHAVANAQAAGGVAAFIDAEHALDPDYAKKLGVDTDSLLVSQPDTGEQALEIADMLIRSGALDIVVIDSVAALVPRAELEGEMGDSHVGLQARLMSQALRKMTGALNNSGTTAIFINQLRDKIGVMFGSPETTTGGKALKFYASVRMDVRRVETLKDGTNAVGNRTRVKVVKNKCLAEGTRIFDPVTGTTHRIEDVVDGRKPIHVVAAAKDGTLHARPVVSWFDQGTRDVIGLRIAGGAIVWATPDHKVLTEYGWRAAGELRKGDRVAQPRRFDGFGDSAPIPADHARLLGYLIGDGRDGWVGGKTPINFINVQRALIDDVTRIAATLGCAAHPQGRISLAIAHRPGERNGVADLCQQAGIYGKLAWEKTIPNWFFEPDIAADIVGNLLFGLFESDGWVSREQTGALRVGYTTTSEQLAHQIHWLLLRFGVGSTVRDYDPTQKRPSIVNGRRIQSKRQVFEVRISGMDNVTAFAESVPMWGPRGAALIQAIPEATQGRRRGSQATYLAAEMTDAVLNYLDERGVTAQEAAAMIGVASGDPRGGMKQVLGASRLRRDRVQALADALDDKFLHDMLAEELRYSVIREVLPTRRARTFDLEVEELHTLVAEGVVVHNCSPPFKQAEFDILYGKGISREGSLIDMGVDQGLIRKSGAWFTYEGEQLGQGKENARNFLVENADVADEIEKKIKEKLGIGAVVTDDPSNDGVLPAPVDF
# Mtb bLac sens: beta-lactam sensitization of Mtb H37Rv, H37Rv; M. tuberculosis H37Rv growth with meropenem, percent inhibition; inhibition, % at 25 µM; actives 0.27% (n = 330,000); AID 434955, 2010; call rule not given here;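 further: growth measured after seven days incubation then overnight dye step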
# Mtb FBA inh: Mtb FBA enzyme inhibitors, primary screen, biochemical, fluorescence, strain H37Rv; purified M. tuberculosis FBA, fluorescence read-out; inhibition, % at 1 µM; actives 2.3% (n = 360,000); AID 588726, 2011; in the data active means inhibition above about 27%
# CCHF vOTU inh-2: CCHFV vOTU protease inhibitors, confirmation, biochemical, Pep-AMC substrate, fluorescence. actives 17% (n = 1,900). shares compounds with CCHF vOTU inh-1. AID 686976, 2013. inhibition, % at 11.5 µM. Recombinant CCHFV vOTU
# Numbers stand for hits; i = inactive; ? = inconclusive; nt = not tested or not shown. Unless noted, no stated cut-off is given here; in the data, active means inhibition above about 30%; inactive means the rest.
SMILES,GDH-TPI inh,CCHF vOTU inh-1,RecA intein inh,Mtb bLac sens,Mtb FBA inh,CCHF vOTU inh-2
CC1CCc2sc(C(=O)N(C)CC(=O)Nc3cccc(F)c3)cc2C1 (stereo unspecified),i,30,i,i,i,i
Cc1ccc(S(=O)(=O)/N=C2/NC(=O)/C(=C/c3ccc(Br)o3)S2)cc1,i,36,i,i,i,i
COC(=O)[C@]12C[C@H](CC(=O)NCc3cccc(C(F)(F)F)c3)C(=O)N(Cc3ccco3)C1=C[C@H](C(C)(C)C)O[C@@H]2C,nt,32,nt,nt,nt,i
Cc1cc(N2CCN(C(=O)OC(C)(C)C)C[C@@H]2C)ccc1N1CCS(=O)(=O)CC1,nt,i,nt,nt,nt,nt
COc1ccc(/C=C/c2nc(C#N)c(NCCN(C)C)o2)cc1OC,i,i,nt,i,i,nt
CCc1nn(CCCC(=O)NCc2ccccc2Br)c(=O)c2cc3occc3n12,i,47,i,i,i,i
COC(=O)C1CN(Cc2ccccc2)CCS(=O)(=O)N1Cc1ccc(C(F)(F)F)cc1 (stereo unspecified),nt,i,nt,nt,nt,nt
CCCCCCCCN1C(=O)[C@@H](CC(=O)NCCCOCCCC)C[C@@]2(C(=O)OC)C1=C[C@H](C1CCCC1)O[C@@H]2C,nt,i,nt,nt,nt,nt
Cc1cccc(COC[C@H](CC(C)C)N2CCN(C(=O)c3ccc(C(C)(C)C)cc3)CCC2=O)c1,nt,30,nt,nt,nt,i
CCOC(=O)C1(CCCc2ccccc2)CCN(C(=O)Cc2nonc2C)CC1,i,31,i,i,i,i
CN(C)c1ccc(C=Nc2ccc(N(C)C)cc2)cc1,32,68,i,i,i,i
COc1ccc2nc(Nc3ccc4c(c3)OCO4)sc2c1,i,i,i,i,i,nt
COC1=C[C@H](C(=O)NC2CCN(Cc3ccccc3)CC2)[C@@]2(C)Cc3ccccc3[C@H]2CC1=O,nt,i,nt,nt,nt,nt
O=C(COC(=O)c1ccc([N+](=O)[O-])s1)c1ccc[nH]1,i,58,nt,i,i,49
O=[N+]([O-])c1ccc(Oc2cccnc2)c([N+](=O)[O-])c1,i,i,nt,nt,i,nt
Oc1cc(NCCc2cccnc2)cc2cccnc12,i,41,nt,i,i,i
CC(=O)CC[C@H]1CC[C@]2(CCCN(S(C)(=O)=O)C2)O1,nt,i,nt,nt,nt,nt
CCCC(C)C(=O)NC1CCCCN(C)C1=O (stereo unspecified),nt,i,nt,nt,nt,nt
CCOC(=O)c1csc(-n2nc(C)cc2C(F)(F)F)n1,i,30.9,i,i,i,i
N#CCCn1c(-c2nonc2NC(=O)c2ccccc2Cl)nc2ccccc21,i,i,i,i,i,nt
COc1ccccc1N1C(=O)c2ccccc2NC1c1ccncc1 (stereo unspecified),i,i,i,i,i,nt
C[C@]12Cc3ccccc3C1CC1=N[C@@H](c3ccc(C(F)(F)F)cc3)O[C@@]13C[C@@H]2C(=O)N3C1CCN(Cc2ccccc2)CC1 (stereo partly specified),nt,i,nt,nt,nt,nt
O=C(Nc1ccc(-c2nc3ccccc3[nH]2)cc1)c1ccc2c(c1)OCO2,i,36,i,i,i,i
Nn1c(SCc2ccc(F)cc2)nnc1-c1ccccn1,i,i,i,i,i,nt
O=C(N/N=C/c1cc(O)ccc1Br)c1cccnc1,i,i,nt,i,i,nt
SMILES,GDH-TPI inh,CCHF vOTU inh-1,RecA intein inh,Mtb bLac sens,Mtb FBA inh,CCHF vOTU inh-2
Cc1cccc(NC(=O)NCCCN2CCN(c3ccc(F)cc3)CC2)c1,nt,i,nt,nt,nt,nt
CCOC(=O)c1c(S(=O)(=O)NCC(=O)NCc2ccc(C)cc2)c(C)n(C)c1C,i,42,i,i,i,i
CC12CCC(C(=NO)C1=O)C2(C)C (stereo unspecified),i,35.6,nt,nt,i,i
COC(=O)C(C(=O)OC)[C@H]1C=C[C@@H](C(=O)NS(=O)(=O)c2ccc(C)cc2)N(C(C)=O)C1,nt,i,nt,nt,nt,nt
COc1cc(/C=C/c2ccc3c(Br)cc(Br)c(O)c3n2)ccc1O,i,35,i,i,i,i
CC(C)(C)OC(=O)N1CCCC(C(=O)Nc2cccc(C(=O)NCCCCc3ccccc3)c2)C1 (stereo unspecified),i,35,nt,nt,i,i
CC1Cc2ccccc2N1C(=O)COC(=O)c1ccc([N+](=O)[O-])o1 (stereo unspecified),i,39.4,nt,i,i,i
COc1ccc(C2C(C(=O)N3CCCCC3C)CC(=O)N2c2ccc(OC)cc2)cc1 (stereo unspecified),nt,i,nt,nt,nt,nt
Cc1ccc(S(N)(=O)=O)cc1,i,i,nt,i,i,nt
C=CCC[C@H](Cc1ccc(F)cc1)C(=O)OC[C@@H](Cc1c[nH]c2ccccc12)NC(=O)[C@H](CC=C)CC(=O)N(CCO)Cc1ccccc1,i,35,nt,i,i,i
O=S(=O)(Nc1ccc(O)c2ccccc12)c1cccs1,i,107.7,i,i,i,i
COC(=O)C1CN(Cc2ccc(OC)cc2)CCS(=O)(=O)N1Cc1ccc(OC)cc1 (stereo unspecified),nt,i,nt,nt,nt,nt
O=C(COC(=O)COc1ccccc1)Nc1cccc([N+](=O)[O-])c1,i,i,i,i,i,nt
CC(=O)[C@@H]1[C@@H]2C(=O)N(Cc3ccccc3)C(=O)[C@@H]2C2c3ccccc3C=CN21 (stereo partly specified),i,64.0,i,i,i,32.9
COC(=O)C1=C(C)N(Cc2ccccc2C(F)(F)F)C(=NCc2ccc3c(c2)OCO3)NC1CCc1ccccc1 (stereo unspecified),nt,i,nt,nt,nt,nt
NC1=C(Br)C(=O)c2ncccc2C1=O,i,107,nt,nt,i,94
COc1ccc(N)c2c1OCCC2=O,i,57,i,i,i,i
CC1=NN(c2ccccc2)C(=O)C1C=Nc1ccc(N(C)C)cc1 (stereo unspecified),i,30,nt,i,i,i
CC(C)C[C@H]1CN([C@@H](Cc2ccc(O)cc2)CN2CCCC2CN2C(=S)NC[C@@H]2Cc2ccccc2)C(=S)N1CC1CCCCC1 (stereo partly specified),nt,30,nt,nt,nt,i
CC(NS(=O)(=O)/C=C/c1ccccc1)C(=O)O (stereo unspecified),i,31.9,i,i,i,i
CCOc1ccc(Nc2ccc(N)c(S(=O)(=O)O)c2)cc1,i,30,nt,nt,i,i
O=C(CCNS(=O)(=O)c1ccc(OC(F)(F)F)cc1)NCCc1c[nH]c2ccccc12,i,30,nt,i,i,i
COc1ccc(C2(c3ccc(OC)cc3)NC(=O)N(CC(=O)N(C)C3CCC(C)CC3)C2=O)cc1 (stereo unspecified),i,30.4,nt,i,i,i
O=C(/C=C/c1ccco1)Nc1cccc(C(=O)Nc2ccccc2C(=O)O)c1,i,i,i,i,i,nt
CC(C)C[C@@H](COCc1ccc(F)cc1)N1CCN(C(=O)c2cccc(C(F)(F)F)c2)CCC1=O,nt,31,nt,nt,nt,i
SMILES,GDH-TPI inh,CCHF vOTU inh-1,RecA intein inh,Mtb bLac sens,Mtb FBA inh,CCHF vOTU inh-2
O=C1Cc2ccccc2C(=O)N1,nt,116,nt,nt,nt,94
CC(C)Cc1ccc(C(C)C(=O)Nc2ccc(O)cc2)cc1 (stereo unspecified),i,30,i,i,i,i
COc1cccc(N2CCN(C(C)C(=O)NC34CC5CC(CC(C5)C3)C4)CC2)c1 (stereo unspecified),i,i,i,i,i,nt
S=C(Nc1ccc2nc(-c3ccccn3)c(-c3ccccn3)nc2c1)N1CCOCC1,i,36,i,i,i,i
COC(=O)C1=C(C)N(Cc2ccccc2C(F)(F)F)C(=NCc2cc(OC)c(OC)c(OC)c2)NC1c1cccc(C(F)(F)F)c1 (stereo unspecified),nt,i,nt,nt,nt,nt
COC(=O)[C@]12C[C@H](CC(=O)NCc3ccc(C)o3)C(=O)N(Cc3ccc(Cl)cc3Cl)C1=C[C@H](C1CCCC1)O[C@@H]2C,nt,i,nt,nt,nt,nt
COc1ccc(C(=O)NCCS(=O)(=O)N2CCCC2)cc1,i,46.2,i,i,i,i

# From PubChem
